# Source: PubChem BioAssay
# Activity calls are given as the source filed them. Unless noted, no rule for the calls is given here.
# Legend:
# [1] = system: Wnt5a (protein binding on small-molecule microarray); test: Wnt5a binders on small-molecule microarray, primary screen, biophysical, 635/667 nm fluorescence (AID 1142); settings: 635 nm fluorescence, higher = more signal;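 also: fluorescence read at 667 nm with signal to noise per printed feature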
# [2] = cell viability in Huh7 cells, primary screen, cytotoxicity control for HCV replication inhibitor project, CellTiter-Glo luminescence, basal, 48 h (AID 1143); settings: Huh7 HCV replicon, higher = more signal, called active from +8 up or from −8 down;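 also: Huh7 hepatoma cells carrying a hepatitis C replication reporter with no stimulus; test concentration not given here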
# [3] = P. aeruginosa biofilm formation inhibitors, primary screen, PAO1 strain, BacTiter-Glo luminescence, LB-PBS (AID 1144); settings: 12 h, higher = more signal
# [4] = CREB reporter modulators without forskolin, primary screen, cell-based, PC12, CRE-LacZ reporter, unstimulated (AID 1145); settings: no forskolin, luminescence, 4.5 h, higher = more signal, called active from +8 up or from −8 down
# [5] = CREB reporter modulators under forskolin, primary screen, cell-based, PC12, CRE-LacZ reporter, forskolin-stimulated (AID 1146); settings: luminescence, 4.5 h, higher = more signal, called active from +8 up or from −8 down;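 also: PC12 cells with 6xCRE LacZ reporter stimulated by forskolin 10 µM; beta-galactosidase reporter signal reflecting CREB driven transcription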
# [6] = target: Streptavidin (Streptomyces avidinii) (UniProt P22629); test: streptavidin binders on small-molecule microarray, primary screen, artefact control for SMM compound annotation, biophysical, 635/667 nm fluorescence (AID 1147); settings: streptavidin binding, higher = more signal;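 also: signal reflects streptavidin binding to arrayed compounds as a control protein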
# Sequence of Streptavidin (Streptomyces avidinii) (P22629 whole entry, looked up): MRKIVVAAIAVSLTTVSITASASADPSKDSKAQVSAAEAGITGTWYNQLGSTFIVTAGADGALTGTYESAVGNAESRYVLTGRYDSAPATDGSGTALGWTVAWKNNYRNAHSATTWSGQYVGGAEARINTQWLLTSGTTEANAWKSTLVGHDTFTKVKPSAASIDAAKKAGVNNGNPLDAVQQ
# [7] = small-molecule binders of probe aInhba, primary screen, biochemical, small-molecule microarray, 635/667 nm fluorescence (AID 1148); settings: higher = more signal;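 also: score merges 667nm spot fluorescence with signal-to-noise for antibody binding to printed compounds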
# [8] = target: Torsin-1A (Homo sapiens) (UniProt O14656); test: torsin A binders from cell lysate, primary screen, small-molecule microarray, wild-type, 635/667 nm (AID 1149); settings: COS7 hTOR1A-WT lysate, 635 nm fluorescence, higher = more signal
# Sequence of Torsin-1A (Homo sapiens) (O14656 whole entry, looked up): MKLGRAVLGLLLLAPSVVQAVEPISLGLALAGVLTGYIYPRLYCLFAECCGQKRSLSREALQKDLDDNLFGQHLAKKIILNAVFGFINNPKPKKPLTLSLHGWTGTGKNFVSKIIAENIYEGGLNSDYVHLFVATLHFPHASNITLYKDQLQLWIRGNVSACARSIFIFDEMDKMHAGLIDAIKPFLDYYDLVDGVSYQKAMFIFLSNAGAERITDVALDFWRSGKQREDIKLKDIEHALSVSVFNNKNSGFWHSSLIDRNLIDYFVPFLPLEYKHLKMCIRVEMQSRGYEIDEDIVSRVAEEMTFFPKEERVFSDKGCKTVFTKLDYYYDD
# [9] = target: Torsin-1A (Homo sapiens) (UniProt O14656); test: small-molecule binders of mutant TOR1A in lysate, primary screen, cell lysate, small-molecule microarray, COS7 lysate, 635/667 nm fluorescence (AID 1150); settings: COS7 hTOR1A mutant lysate, 635 nm fluorescence, higher = more signal;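 also: score pools 667 nm emission and signal to noise measuring lysate protein binding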
# [10] = system: Sonic hedgehog protein (Shh); test: small-molecule binders of Shh protein, primary screen, biochemical, small-molecule microarray, 635/667 nm fluorescence (AID 1151); settings: small-molecule microarray binding, 635 nm fluorescence; higher = more signal;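 also: Shh protein binding to compounds spotted on small-molecule microarray slides; score combines spot fluorescence intensity with signal-to-noise across triplicate slides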
# [11] = E. coli DRC41 culture turbidity changes, primary screen, E. coli filamentation inducer project, strain DRC41, OD650, 48 h (AID 1152);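 also: E. coli MC1000 strain DRC41 lacking acrAB efflux pump and sulA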; settings: E. coli DRC41 (acrAB sulA), higher = more signal, called active from +8 up or from −8 down
# [12] = small-molecule binders of probe aLefty1, primary screen, biochemical, small-molecule microarray, 635/667 nm fluorescence (AID 1153); settings: higher = more signal;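 also: score merges spot fluorescence with signal-to-noise ratio from the scanned slide images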
# [13] = PSAC antagonists in infected red cells, primary screen, cell-based, P. falciparum Indochina, OD700, 1 h (AID 1154); settings: P. falciparum Indochina infected RBC osmotic lysis, higher = more signal, called active from +8 up or from −8 down
# [14] = PSAC antagonists in infected red cells, primary screen, cell-based, P. falciparum Indochina, OD700, 2 h (AID 1155);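 also: lysis reports solute entry through the parasite surface anion channel PSAC; channel blockers reduce lysis of infected cells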; settings: P. falciparum Indochina infected erythrocytes, osmotic lysis OD700; higher = more signal, called active from +8 up or from −8 down
# [15] = osmotic lysis modulators in infected erythrocytes, primary screen, PSAC antagonist project, cell-based, P. falciparum Indochina, OD700, 3 h (AID 1156); settings: higher = more signal, called active from +8 up or from −8 down
# [16] = PSAC antagonists in infected red cells, primary screen, cell-based, P. falciparum Indochina, OD700, 18 h (AID 1157); settings: P. falciparum Indochina infected erythrocytes, osmotic lysis OD700, 18 h; higher = more signal, called active from +8 up or from −8 down
# [17] = modulators of S6 phosphorylation in cells, primary screen, cell-based, A549, cytoblot, luminescence, serum-stimulated (AID 1158); settings: A549 phospho-S6 cytoblot, 5 h, higher = more signal;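 also: serum-stimulated A549 lung adenocarcinoma cells; signal is phosphorylated S6 detected by cytoblot immunostaining with HRP secondary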
# [18] = target: NADPH oxidase 2 (Homo sapiens) (UniProt P04839); test: NOX2-dependent H2O2 signal modulators, primary screen, NOX inhibitor project, cell-based, HEK293-NOX2, PMA-stimulated, Amplex Red fluorescence (AID 1159); settings: 45 min, higher = more signal, called active from +8 up or from −8 down; also: test concentration not given here
# Sequence of NADPH oxidase 2 (Homo sapiens) (P04839 whole entry, looked up): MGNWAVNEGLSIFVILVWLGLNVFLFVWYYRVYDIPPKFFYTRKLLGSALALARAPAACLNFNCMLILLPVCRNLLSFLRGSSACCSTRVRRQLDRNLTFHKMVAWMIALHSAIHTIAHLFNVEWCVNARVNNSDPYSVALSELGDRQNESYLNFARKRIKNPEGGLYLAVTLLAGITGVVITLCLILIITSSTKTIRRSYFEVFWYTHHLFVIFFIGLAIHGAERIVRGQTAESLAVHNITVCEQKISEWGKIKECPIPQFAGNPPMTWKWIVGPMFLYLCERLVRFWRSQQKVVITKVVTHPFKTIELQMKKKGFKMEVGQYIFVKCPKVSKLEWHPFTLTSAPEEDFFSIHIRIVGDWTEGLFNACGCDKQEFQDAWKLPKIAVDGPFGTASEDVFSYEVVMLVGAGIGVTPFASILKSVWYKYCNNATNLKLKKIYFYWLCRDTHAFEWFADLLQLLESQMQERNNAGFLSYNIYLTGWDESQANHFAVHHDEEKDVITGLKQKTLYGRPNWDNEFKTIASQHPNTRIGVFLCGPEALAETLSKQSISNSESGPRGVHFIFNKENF
# [19] = target: NADPH oxidase 4 (Homo sapiens) (UniProt Q9NPH5); test: NOX4-dependent H2O2 signal modulators, primary screen, NOX inhibitor project, cell-based, HEK293-NOX4, tetracycline-induced, Amplex Red fluorescence (AID 1160); settings: 45 min, higher = more signal, called active from +8 up or from −8 down
# Sequence of NADPH oxidase 4 (Homo sapiens) (Q9NPH5 whole entry, looked up): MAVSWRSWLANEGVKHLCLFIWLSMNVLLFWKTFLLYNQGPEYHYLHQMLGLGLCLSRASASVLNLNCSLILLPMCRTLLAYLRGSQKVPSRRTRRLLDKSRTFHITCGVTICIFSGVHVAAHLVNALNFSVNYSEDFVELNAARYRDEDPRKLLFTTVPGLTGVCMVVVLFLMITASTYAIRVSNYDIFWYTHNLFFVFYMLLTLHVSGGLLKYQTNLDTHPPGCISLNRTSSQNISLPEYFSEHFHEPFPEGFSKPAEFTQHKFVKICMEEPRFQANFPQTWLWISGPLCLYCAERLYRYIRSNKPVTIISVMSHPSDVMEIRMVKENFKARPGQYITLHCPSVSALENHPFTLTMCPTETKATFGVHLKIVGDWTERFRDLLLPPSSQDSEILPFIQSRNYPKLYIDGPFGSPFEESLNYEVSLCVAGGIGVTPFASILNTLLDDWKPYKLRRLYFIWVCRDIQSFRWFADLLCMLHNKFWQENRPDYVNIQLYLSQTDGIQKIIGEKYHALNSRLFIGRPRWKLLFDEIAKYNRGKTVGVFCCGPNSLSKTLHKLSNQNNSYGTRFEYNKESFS
# [20] = target: NADPH oxidase 5 (Homo sapiens) (UniProt Q96PH1); test: NOX5-dependent H2O2 signal modulators, primary screen, NOX inhibitor project, cell-based, HEK293-NOX5, Amplex Red fluorescence (AID 1161); settings: HEK293-NOX5, ionomycin, 45 min, higher = more signal
# Sequence of NADPH oxidase 5 (Homo sapiens) (Q96PH1 whole entry, looked up): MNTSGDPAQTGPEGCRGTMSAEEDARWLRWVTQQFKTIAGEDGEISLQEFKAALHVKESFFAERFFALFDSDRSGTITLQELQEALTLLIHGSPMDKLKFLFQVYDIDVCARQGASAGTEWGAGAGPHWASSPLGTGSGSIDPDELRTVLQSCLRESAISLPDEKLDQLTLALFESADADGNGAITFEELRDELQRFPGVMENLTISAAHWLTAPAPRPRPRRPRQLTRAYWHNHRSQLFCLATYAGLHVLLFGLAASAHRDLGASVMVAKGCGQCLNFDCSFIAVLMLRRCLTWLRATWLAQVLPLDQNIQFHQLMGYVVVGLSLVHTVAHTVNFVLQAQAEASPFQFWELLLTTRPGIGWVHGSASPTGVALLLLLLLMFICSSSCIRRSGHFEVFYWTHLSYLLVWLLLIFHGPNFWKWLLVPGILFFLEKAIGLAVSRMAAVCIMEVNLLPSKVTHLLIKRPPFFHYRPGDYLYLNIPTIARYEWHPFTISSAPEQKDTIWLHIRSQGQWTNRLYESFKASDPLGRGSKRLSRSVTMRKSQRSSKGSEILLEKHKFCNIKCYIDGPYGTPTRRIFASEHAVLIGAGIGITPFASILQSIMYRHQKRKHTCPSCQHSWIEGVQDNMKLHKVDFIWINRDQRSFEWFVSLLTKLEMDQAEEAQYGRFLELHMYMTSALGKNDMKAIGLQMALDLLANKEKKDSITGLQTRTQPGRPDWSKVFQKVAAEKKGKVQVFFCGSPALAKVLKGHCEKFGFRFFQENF
Structure (SMILES),composite z-score [1],z-score [2],z-score [3],z-score [4],z-score [5],composite z-score [6],composite z-score [7],composite z-score [8],composite z-score [9],composite z-score [10],z-score [11],composite z-score [12],z-score [13],z-score [14],z-score [15],z-score [16],z-score [17],z-score [18],z-score [19],z-score [20]
CCOC(=O)C[C@H]1[C@H](OC(=O)c2cc3ccccc3oc2=O)[C@@H](NC(=O)c2ccc3ccccc3c2)c2cc(OCCCO)ccc2N1C(=O)Cc1ccc(OC)cc1,0.174,-0.361 (inactive),-0.784 (inactive),0.402 (inactive),-0.931 (inactive),1,-0.231,0.462,0.746,0.47,-0.62 (inactive),-0.0479,7.22 (inactive),0.935 (inactive),0.703 (inactive),0.525 (inactive),-0.24,3.04 (inactive),1.01 (inactive),1.94
COCCOC(=O)N1C(=O)[C@@]2(c3cc(C#CCC(C(=O)OC)C(=O)OC)ccc31)[C@H](c1ccc(OCCO)cc1)N1[C@H](c3ccccc3)[C@H](c3ccccc3)OC(=O)[C@H]1[C@@H]2C(=O)Nc1nc2ccccc2s1,0.0015,-1.79 (inactive),-0.45 (inactive),0.0384 (inactive),0.282 (inactive),0.067,-0.101,0.212,0.264,1.6,2.25 (inactive),0.129,4.99 (inactive),2.47 (inactive),0.924 (inactive),2.21 (inactive),0.0091,0.892 (inactive),0.647 (inactive),0.93
CC(C)c1ccc(NN2C(C(O)Cc3ccccc3)C=CC3C(=O)N(c4ccccc4)C(=O)C32)cc1 (stereo not given),0.204,-0.695 (inactive),-0.221 (inactive),0.243 (inactive),2.48 (inactive),1.87,-0.152,0.14,0.815,-0.154,-1.76 (inactive),0.181,1.93 (inactive),1.31 (inactive),0.127 (inactive),1.05 (inactive),-1.27,-0.343 (inactive),-3.62 (inactive),-2.69
CN(C)C(=O)[C@@]1(CCC(=O)OC(C)(C)C)N=C(c2ccc(OCCCO)cc2)O[C@H]1c1ccccc1CN=[N+]=[N-],0.281,-0.292 (inactive),-0.0794 (inactive),0.148 (inactive),0.27 (inactive),0.457,0.0857,0.946,1.99,-0.733,0.476 (inactive),0.121,14.6 (active),1.39 (inactive),0.668 (inactive),0.447 (inactive),-0.25,-1.73 (inactive),-0.111 (inactive),-0.901
COC(=O)C1=CC(CCCO)=CC(c2ccc(CN3CCCC3)cc2)N(Cc2cc3c(cc2Br)OCO3)C=C1C(=O)OC (stereo not given),0.804,-0.0928 (inactive),-0.44 (inactive),0.0118 (inactive),-0.602 (inactive),1.98,0.36,0.0851,2.59,-0.249,0.235 (inactive),0.744,0.903 (inactive),0.408 (inactive),1.23 (inactive),0.082 (inactive),0.158,1.64 (inactive),-0.638 (inactive),0.399
COCCOC(=O)N1C(=O)[C@@]2(c3cc(C#Cc4ccc(OC)cc4)ccc31)[C@H](c1ccc(OCCO)cc1)N1[C@H](c3ccccc3)[C@H](c3ccccc3)OC(=O)[C@H]1[C@@H]2C(=O)Nc1nc2ccccc2s1,0.144,-1.1 (inactive),0.408 (inactive),0.272 (inactive),-0.175 (inactive),1.19,0.164,0.29,0.461,0.691,0.905 (inactive),0.101,4.12 (inactive),2.5 (inactive),-0.16 (inactive),2.13 (inactive),0.0972,1.29 (inactive),0.402 (inactive),0.944
CC1(C)C(=O)C(c2ccccc2)=C2CN3C(=O)N(CCc4ccccc4)C(=O)C3(Cc3ccc(F)cc3)C=C21 (stereo not given),0.198,-1.86 (inactive),-0.425 (inactive),0.587 (inactive),-0.0536 (inactive),0.326,0.349,-0.448,0.0142,-1.41,-2.48 (inactive),0.595,2.94 (inactive),0.371 (inactive),1.8 (inactive),0.765 (inactive),-0.16,-0.952 (inactive),-4.15 (inactive),-3.9
COCCOC(=O)N1C(=O)[C@@]2(c3ccccc31)[C@H](c1ccccc1OCCO)N1[C@H](c3ccccc3)[C@H](c3ccccc3)OC(=O)[C@H]1[C@@H]2C(=O)N1CCCCCCC1,1.82,-3.1 (inactive),-0.41 (inactive),-0.744 (inactive),4.93 (inactive),3.64,2.24,2.69,2.39,1.77,-0.553 (inactive),3.11,1.26 (inactive),0.612 (inactive),0.0224 (inactive),0.557 (inactive),-0.37,0.168 (inactive),-1.29 (inactive),0.481
